Experimental data as given in the antibiotic and cytotoxicity screens of Wong et al. (2023).
Among all 39,000 compounds or so, about 1,500 (3.8%) were called active. Only a selection was taken, and actives are over-represented in it overall.

tested on: HSkMC (human skeletal muscle cells); assay: cytotoxicity call (relative viability < 0.9); settings: 10 µM

SMILES	cytotoxicity call
Cc1noc(C)c1S(=O)(=O)Nc1ccc2c(c1)C(=O)N([C@H](C)CO)C[C@H](C)[C@@H](CN(C)Cc1ccc(Oc3ccccc3)cc1)O2	inactive
C[C@H]1CN([C@@H](C)CO)C(=O)c2cc(NS(=O)(=O)c3ccc(F)cc3)ccc2O[C@@H]1CN(C)Cc1ccc(-c2ccccc2)cc1	inactive
Cn1c(=O)c2c(ncn2CC(=O)O)n(C)c1=O	inactive
C[C@@H]1CCCCO[C@@H](CN(C)Cc2ccc(Cl)c(Cl)c2)[C@H](C)CN([C@@H](C)CO)C(=O)c2cc(NS(=O)(=O)c3ccccc3)ccc2O1	active
C[C@@H]1CN([C@H](C)CO)C(=O)c2cccc(NS(C)(=O)=O)c2O[C@@H]1CN(C)Cc1ccc(C(=O)O)cc1	inactive
C=C1C(=O)OC2C1CCC(C)=CCCC1(C)OC21 (centres undefined)	active
CC(C=CC=C(C)C=CC(=O)C1(C)CC(O)CC1(C)C)=CC=CC=C(C)C=CC=C(C)C=CC1=C(C)CC(O)CC1(C)C (centres undefined)	inactive
Cc1noc(C)c1NC(=O)Nc1cccc2c1O[C@H](CN(C)S(C)(=O)=O)[C@@H](C)CN([C@H](C)CO)C2=O	inactive
O=C(NCCCN1CCOCC1)[C@H]1[C@H](CO)[C@H]2Cn3c(cccc3=O)[C@@H]1N2C(=O)C1CCCCC1	inactive
CC(=O)N(C)C[C@@H]1Oc2ncc(C#CC(C)(C)O)cc2C(=O)N([C@@H](C)CO)C[C@H]1C	inactive
Cc1noc(C)c1NC(=O)Nc1ccc2c(c1)CC(=O)N([C@H](C)CO)C[C@H](C)[C@H](CN(C)S(=O)(=O)c1ccccc1)O2	inactive
C[C@@H]1CN([C@H](C)CO)C(=O)Cc2cc(NC(=O)Nc3ccc(C(F)(F)F)cc3)ccc2O[C@@H]1CN(C)S(C)(=O)=O	inactive
CC(C)NC(=O)Nc1cccc2c1O[C@@H](CN(C)C(=O)NC1CCCCC1)[C@@H](C)CN([C@@H](C)CO)C2=O	inactive
CNS(=O)(=O)c1ccc(C)cc1	inactive
COc1ccc([Si](C)(C)[C@@H]2[C@@H](CCn3cc([C@H](O)c4ccccc4)nn3)O[C@]3(C(=O)N(Cc4cccc(N5CCOC5=O)c4)c4ccccc43)[C@H]2C)cc1	inactive
COc1ccccc1C#Cc1ccc2c(c1)O[C@H](CN(C)Cc1ccncc1)[C@@H](C)CN([C@@H](C)CO)S2(=O)=O	active
Cc1ccc(S(=O)(=O)Nc2ccc3c(c2)C(=O)N([C@@H](C)CO)C[C@H](C)[C@@H](CN(C)Cc2ccc(C(F)(F)F)cc2)O3)cc1	inactive
C[C@@H](Nc1nc(=O)cc(F)[nH]1)C(=O)O	inactive
C[C@@H]1CN([C@@H](C)CO)C(=O)Cc2cc(NS(C)(=O)=O)ccc2O[C@H]1CN(C)S(=O)(=O)c1cccs1	inactive
COc1ccccc1C#Cc1ccc2c(c1)O[C@H](CN(C)Cc1cccnc1)[C@H](C)CN([C@@H](C)CO)S2(=O)=O	inactive

SMILES	cytotoxicity call
CC1=C(C)C(=O)C(CCCCCCCCCC[P+](c2ccccc2)(c2ccccc2)c2ccccc2)=CC1=O	active
C=C(O)C(=O)O	inactive
C[C@@H]1CN([C@@H](C)CO)C(=O)c2cc(NC(=O)Nc3ccccc3)ccc2O[C@@H]1CN(C)C(=O)Nc1cccc2ccccc12	active
COc1ccc(NC(=O)Nc2ccc3c(c2)C(=O)N([C@H](C)CO)C[C@H](C)[C@@H](CN(C)S(=O)(=O)c2c(C)noc2C)OCCCC[C@@H](C)O3)cc1	inactive
C[C@H](CO)N1C[C@H](C)[C@H](CN(C)Cc2ccccc2)OCCCC[C@H](C)Oc2ccc(NC(=O)CCC(F)(F)F)cc2C1=O	inactive
CC(C)NC(=O)Nc1ccc2c(c1)C(=O)N([C@H](C)CO)C[C@@H](C)[C@@H](CN(C)C(=O)NC1CCCCC1)O2	inactive
C[C@@H]1CN([C@@H](C)CO)C(=O)Cc2cc(NC(=O)Nc3ccc(C(F)(F)F)cc3)ccc2O[C@@H]1CN(C)S(=O)(=O)c1ccc(Cl)cc1	active
C=CC(=O)N[C@@H]1c2ccccc2C[C@@H]1O	inactive
C[C@@H]1CN([C@@H](C)CO)C(=O)Cc2cc(NC(=O)Nc3ccc(F)cc3)ccc2O[C@H]1CN(C)C(=O)Nc1ccc(C(F)(F)F)cc1	inactive
COc1ccc(S(=O)(=O)Nc2ccc3c(c2)C(=O)N([C@@H](C)CO)C[C@@H](C)[C@H](CN(C)Cc2ccc(C(F)(F)F)cc2)OCCCC[C@H](C)O3)cc1	active
C[C@@H]1CN([C@@H](C)CO)C(=O)c2ccccc2-c2ccccc2CO[C@@H]1CN(C)C(=O)Nc1ccc(F)cc1	inactive
C[C@@H]1CCN(C(=O)[C@H](CCCNC(=N)N)NS(=O)(=O)c2cccc3c2NC[C@H](C)C3)[C@@H](C(=O)O)C1	inactive
C[C@H](CO)N1C[C@H](C)[C@H](CN(C)Cc2ccc(Oc3ccccc3)cc2)Oc2ccc(NC(=O)Cc3cn(C)c4ccccc34)cc2CC1=O	inactive
COc1ccc(CN(C)C[C@H]2OCCCC[C@@H](C)Oc3ccc(NC(=O)Nc4ccc(C(F)(F)F)cc4)cc3C(=O)N([C@H](C)CO)C[C@H]2C)cc1	active
Cc1noc(C)c1NC(=O)N(C)C[C@H]1Oc2ccc(NS(=O)(=O)c3cccs3)cc2CC(=O)N([C@@H](C)CO)C[C@@H]1C	inactive
C[C@H](CO)N1C[C@H](C)[C@H](CN(C)CC2CCCCC2)OCCCC[C@H](C)Oc2ccc(NS(=O)(=O)c3ccc(Cl)cc3)cc2C1=O	inactive
Cc1noc(C)c1NC(=O)Nc1cccc2c1O[C@H](CN(C)Cc1ccc(C(F)(F)F)cc1)[C@H](C)CN([C@@H](C)CO)C2=O	inactive
COc1ccc(CN(C)C[C@H]2Oc3ccc(NC(=O)Nc4ccc(C(F)(F)F)cc4)cc3C(=O)N([C@H](C)CO)C[C@@H]2C)cc1	inactive
COc1ccc(NC(=O)N(C)C[C@H]2OCCCC[C@@H](C)Oc3ccc(NC(=O)CCC(F)(F)F)cc3C(=O)N([C@H](C)CO)C[C@H]2C)cc1	inactive
